Results published in PubChem BioAssay (EPA / NIEHS).
Active and inactive are the calls of the source. The calls were made as follows: active = hit-call score of the fitted dose curve at least 0.9, where 1 is the maximum; inactive = score below 0.9.

Key:
[1] = molecular target: Bile acid receptor (Homo sapiens) (UniProt Q96RI1); experiment: ATG_IR1_CIS: Attagene CIS-FACTORIAL HepG2 Assay for human Nuclear Receptor Subfamily 1 Group H Member 4 (NR1H4), IR1 submotif (AID 2282946); conditions: IR1 reporter transcription, actives raise or lower the signal
Sequence of Bile acid receptor (Homo sapiens) (Q96RI1 whole entry, looked up): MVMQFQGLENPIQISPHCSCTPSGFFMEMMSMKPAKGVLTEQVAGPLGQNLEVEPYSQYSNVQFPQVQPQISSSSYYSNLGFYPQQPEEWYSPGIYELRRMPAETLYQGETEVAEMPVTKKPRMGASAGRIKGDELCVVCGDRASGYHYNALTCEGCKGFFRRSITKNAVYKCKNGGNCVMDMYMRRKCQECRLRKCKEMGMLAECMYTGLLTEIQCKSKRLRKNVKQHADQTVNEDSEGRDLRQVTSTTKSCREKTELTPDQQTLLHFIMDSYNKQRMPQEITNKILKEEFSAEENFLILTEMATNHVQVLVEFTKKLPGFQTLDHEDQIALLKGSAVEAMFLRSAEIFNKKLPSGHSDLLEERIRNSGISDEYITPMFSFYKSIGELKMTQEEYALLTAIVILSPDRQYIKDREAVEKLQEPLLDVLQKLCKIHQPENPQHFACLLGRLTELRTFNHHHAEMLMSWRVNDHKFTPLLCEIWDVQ
In short: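 Transient MRTU transfection, HepG2; 24 h dosing; RNA → RT-PCR → 6-FAM primer extension → HpaI digest → capillary electrophoresis fluorescence. Gain/loss of signal fitted relative to DMSO.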

[2] = ATG_GRE_CIS: Attagene CIS-FACTORIAL HepG2 Assay for human Glucocorticoid Response Elements (GRE) (AID 2282947); conditions: HepG2 GRE cis-reporter, Attagene multiplex mRNA; actives raise or lower the signal
In short: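 HepG2 cells transiently transfected with multiple cis-promoter reporter units measure endogenous TF activity; 24 h compound exposure. Reporter mRNA quantified by RT-PCR, FAM labelling, HpaI digestion and capillary electrophoresis; bidirectional fit vs DMSO baseline.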

[3] = ATG_ISRE_CIS: Attagene CIS-FACTORIAL HepG2 Assay for human Interferon Regulatory Factor 1 (IRF1) binding to an Interferon-Stimulated Response Element (ISRE) (AID 2282948); conditions: HepG2 ISRE cis-reporter (Attagene), mRNA transcription readout; actives raise or lower the signal
In short: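 Quantitation relies on labelled RT-PCR fragments separated by capillary electrophoresis. Human HepG2 cells bearing cis-promoter reporter constructs were treated 24 h; DMSO served as baseline for bidirectional fitting.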

[4] = ATG_M_32_CIS: Attagene CIS-FACTORIAL HepG2 Assay for M32 Transcription Factor (Internal Marker) (AID 2282949); conditions: HepG2 Attagene cis-factorial M32 reporter, mRNA; actives raise or lower the signal;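 also: background control marker of the multiplexed CIS panel rather than a real target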
In short: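 Following 24 h chemical exposure of HepG2 cells transiently expressing cis-promoter reporter constructs, reporter transcript levels were determined by RT-PCR with fluorescent labelling and capillary electrophoresis, then fitted bidirectionally against DMSO.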

[5] = ATG_M_06_CIS: Attagene CIS-FACTORIAL HepG2 Assay for M06 Transcription Factor (Internal Marker) (AID 2282950); conditions: HepG2 Attagene CIS-FACTORIAL M06 internal marker reporter; actives raise or lower the signal
In short: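 One of many multiplexed endpoints: HepG2 reporter mRNA after 24 h dosing, detected by RT-PCR and capillary electrophoresis fluorescence; gain or loss of signal analysed against DMSO.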

[6] = molecular target: Hypoxia-inducible factor 1-alpha (Homo sapiens) (UniProt Q16665); experiment: ATG_HIF1a_CIS: Attagene CIS-FACTORIAL HepG2 Assay for human Hypoxia Inducible Factor 1 (HIF1A) (AID 2282951); conditions: HepG2 Attagene cis-factorial HIF1a reporter transcription; actives raise or lower the signal
Sequence of Hypoxia-inducible factor 1-alpha (Homo sapiens) (Q16665 whole entry, looked up): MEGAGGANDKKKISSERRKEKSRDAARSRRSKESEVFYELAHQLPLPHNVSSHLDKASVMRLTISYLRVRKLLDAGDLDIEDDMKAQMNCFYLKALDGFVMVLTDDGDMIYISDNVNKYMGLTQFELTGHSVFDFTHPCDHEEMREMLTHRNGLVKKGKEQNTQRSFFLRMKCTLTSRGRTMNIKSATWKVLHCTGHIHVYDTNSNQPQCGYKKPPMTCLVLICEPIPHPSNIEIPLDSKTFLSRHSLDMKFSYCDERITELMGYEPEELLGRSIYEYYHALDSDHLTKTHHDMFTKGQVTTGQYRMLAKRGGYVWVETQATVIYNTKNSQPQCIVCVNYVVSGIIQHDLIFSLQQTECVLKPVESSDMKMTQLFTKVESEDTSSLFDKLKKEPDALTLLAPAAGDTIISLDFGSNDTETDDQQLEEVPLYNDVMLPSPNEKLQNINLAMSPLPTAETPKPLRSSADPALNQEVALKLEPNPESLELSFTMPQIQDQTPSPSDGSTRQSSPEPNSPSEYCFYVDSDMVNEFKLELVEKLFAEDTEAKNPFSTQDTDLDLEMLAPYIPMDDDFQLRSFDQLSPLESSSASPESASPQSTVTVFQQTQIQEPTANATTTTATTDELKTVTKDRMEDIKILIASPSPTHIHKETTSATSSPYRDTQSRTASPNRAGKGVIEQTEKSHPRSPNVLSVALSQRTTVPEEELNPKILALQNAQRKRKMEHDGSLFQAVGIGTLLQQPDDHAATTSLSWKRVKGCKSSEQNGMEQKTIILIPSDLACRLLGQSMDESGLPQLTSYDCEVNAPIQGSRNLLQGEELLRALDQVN
In short: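 Measures endogenous transcription-factor activity through cis-regulated reporter mRNA in HepG2. Cells dosed 24 h; transcripts quantified by RT-PCR with 6-FAM-labelled products separated by capillary electrophoresis; DMSO serves as negative control.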

[7] = molecular target: Hepatocyte nuclear factor 6 (Homo sapiens) (UniProt Q9UBC0); experiment: ATG_HNF6_CIS: Attagene CIS-FACTORIAL HepG2 Assay for human Hepatocyte Nuclear Factor 6 (HNF6) (AID 2282952); conditions: HepG2 Attagene cis-factorial HNF6 reporter transcription; actives raise or lower the signal
Sequence of Hepatocyte nuclear factor 6 (Homo sapiens) (Q9UBC0 whole entry, looked up, the tested form may be a part): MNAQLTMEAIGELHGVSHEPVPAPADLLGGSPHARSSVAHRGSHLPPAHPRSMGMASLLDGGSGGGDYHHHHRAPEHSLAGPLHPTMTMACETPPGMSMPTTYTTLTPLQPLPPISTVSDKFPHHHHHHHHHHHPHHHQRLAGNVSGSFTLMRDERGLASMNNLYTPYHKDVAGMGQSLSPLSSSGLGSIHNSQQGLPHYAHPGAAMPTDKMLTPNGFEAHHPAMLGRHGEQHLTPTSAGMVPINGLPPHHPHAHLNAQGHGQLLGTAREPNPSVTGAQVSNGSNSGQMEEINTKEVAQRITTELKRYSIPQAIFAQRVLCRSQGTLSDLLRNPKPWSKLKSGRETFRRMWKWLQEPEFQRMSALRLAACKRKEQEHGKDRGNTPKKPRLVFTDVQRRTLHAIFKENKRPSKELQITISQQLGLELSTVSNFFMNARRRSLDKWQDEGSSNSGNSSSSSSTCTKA
In short: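 HepG2 cells transiently transfected with cis-element-driven multiplexed reporter units measuring endogenous transcription factor activity. After 24 h exposure, reporter mRNA quantified by RT-PCR, FAM-labelled fragments and capillary electrophoresis; bidirectional fitting versus DMSO.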

[8] = molecular target: Heat shock factor protein 1 (Homo sapiens) (UniProt Q00613); experiment: ATG_HSE_CIS: Attagene CIS-FACTORIAL HepG2 Assay for human Heat Shock Transcription Factor 1 (HSE) (AID 2282953); conditions: HepG2 HSE cis-reporter, Attagene RNA transcription; actives raise or lower the signal
Sequence of Heat shock factor protein 1 (Homo sapiens) (Q00613 whole entry, looked up): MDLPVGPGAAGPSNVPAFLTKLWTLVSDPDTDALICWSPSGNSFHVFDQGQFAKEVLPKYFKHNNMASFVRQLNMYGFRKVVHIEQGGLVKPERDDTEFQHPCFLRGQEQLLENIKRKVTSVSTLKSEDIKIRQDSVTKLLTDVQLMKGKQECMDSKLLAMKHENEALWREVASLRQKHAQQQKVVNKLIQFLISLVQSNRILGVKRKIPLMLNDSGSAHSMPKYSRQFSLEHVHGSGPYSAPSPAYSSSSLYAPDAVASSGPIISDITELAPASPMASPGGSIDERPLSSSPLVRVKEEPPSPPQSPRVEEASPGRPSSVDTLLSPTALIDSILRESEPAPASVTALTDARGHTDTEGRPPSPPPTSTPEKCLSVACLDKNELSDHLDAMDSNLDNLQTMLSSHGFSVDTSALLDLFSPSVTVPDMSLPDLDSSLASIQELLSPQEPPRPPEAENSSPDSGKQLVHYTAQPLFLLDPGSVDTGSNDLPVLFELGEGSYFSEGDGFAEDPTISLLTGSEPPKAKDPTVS
In short: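 Using HepG2 with transfected cis-driven reporter constructs, compound effects on endogenous factor activity are scored as reporter mRNA change at 24 h. Detection: RT-PCR, HpaI digestion, capillary electrophoresis; bidirectional fitting to DMSO.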

[9] = ATG_PBREM_CIS: Attagene CIS-FACTORIAL HepG2 Assay for human Phenobarbital-responsive Enhancer Module (PBREM) (AID 2282955); conditions: HepG2 PBREM cis-reporter, Attagene multiplexed transcription; actives raise or lower the signal
In short: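 Fluorescence of labelled reporter cDNA fragments, resolved by capillary electrophoresis, gives mRNA induction in transfected HepG2 cells treated for 24 h; DMSO serves as negative control and baseline.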

[10] = molecular target: Paired box protein Pax-6 (Homo sapiens) (UniProt P26367); experiment: ATG_Pax6_CIS: Attagene CIS-FACTORIAL HepG2 Assay for human Paired Box 6 (PAX6) (AID 2282956); conditions: HepG2 CIS-FACTORIAL PAX6 reporter transcription, RNA readout; actives raise or lower the signal
Sequence of Paired box protein Pax-6 (Homo sapiens) (P26367 whole entry, looked up): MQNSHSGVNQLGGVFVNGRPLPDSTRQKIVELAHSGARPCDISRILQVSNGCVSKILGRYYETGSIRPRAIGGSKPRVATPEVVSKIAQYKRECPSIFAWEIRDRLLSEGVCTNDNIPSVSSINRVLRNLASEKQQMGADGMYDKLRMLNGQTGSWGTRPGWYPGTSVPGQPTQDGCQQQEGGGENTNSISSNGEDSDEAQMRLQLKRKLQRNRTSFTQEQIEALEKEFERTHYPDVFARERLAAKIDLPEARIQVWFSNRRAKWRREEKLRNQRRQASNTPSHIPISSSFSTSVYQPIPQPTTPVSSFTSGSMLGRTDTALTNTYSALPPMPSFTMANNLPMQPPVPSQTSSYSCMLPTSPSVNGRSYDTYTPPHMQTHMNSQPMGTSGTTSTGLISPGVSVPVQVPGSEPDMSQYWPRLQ
In short: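 After twenty-four hours of chemical exposure, transfected HepG2 cells are harvested for RNA. Cis-promoter reporter transcripts are amplified, fluorescently labelled and sized by capillary electrophoresis, with gain and loss of signal scored against DMSO.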

[11] = ATG_PXRE_CIS: Attagene CIS-FACTORIAL HepG2 Assay for human Pregnane X Receptor Element (PXRE) (AID 2282957); conditions: HepG2 Attagene CIS-FACTORIAL PXRE reporter, mRNA; actives raise or lower the signal
In short: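 HepG2 cells transiently transfected with cis-element-driven multiplexed reporter units; after 24 h chemical exposure, reporter mRNA measured by RT-PCR, 6-FAM labelling, HpaI digestion and capillary electrophoresis. Bidirectional fitting relative to DMSO.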

[12] = ATG_PPRE_CIS: Attagene CIS-FACTORIAL HepG2 Assay for human Peroxisome Proliferator-activated Response Element (PPRE) (AID 2282958); conditions: HepG2 PPRE cis-element reporter, Attagene transcription factor profiling; actives raise or lower the signal
In short: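 Cells are first transfected transiently with the multiplexed reporter library, then dosed for 24 h. Total RNA is reverse-transcribed, amplified, fluorescently end-labeled and HpaI-cut before capillary electrophoresis; activity is fitted bidirectionally against DMSO controls.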

[13] = ATG_Sox_CIS: Attagene CIS-FACTORIAL HepG2 Assay for human SRY-box transcription factor (SOX) (AID 2282960); conditions: HepG2 Attagene cis-factorial SOX reporter, mRNA; actives raise or lower the signal
In short: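 Transient MRTU transfection of HepG2; 24 h compound incubation; TriZol RNA, oligo(dT) RT, PCR, 6-FAM primer extension, HpaI cut, CE. Bidirectional fit, DMSO = baseline.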

[14] = molecular target: Transcription factor Sp1 (Homo sapiens) (UniProt P08047); experiment: ATG_Sp1_CIS: Attagene CIS-FACTORIAL HepG2 Assay for human Specificity Protein 1 (Sp1) (AID 2282961); conditions: HepG2 Sp1 cis-reporter transcription, actives raise or lower the signal
Sequence of Transcription factor Sp1 (Homo sapiens) (P08047 whole entry, looked up): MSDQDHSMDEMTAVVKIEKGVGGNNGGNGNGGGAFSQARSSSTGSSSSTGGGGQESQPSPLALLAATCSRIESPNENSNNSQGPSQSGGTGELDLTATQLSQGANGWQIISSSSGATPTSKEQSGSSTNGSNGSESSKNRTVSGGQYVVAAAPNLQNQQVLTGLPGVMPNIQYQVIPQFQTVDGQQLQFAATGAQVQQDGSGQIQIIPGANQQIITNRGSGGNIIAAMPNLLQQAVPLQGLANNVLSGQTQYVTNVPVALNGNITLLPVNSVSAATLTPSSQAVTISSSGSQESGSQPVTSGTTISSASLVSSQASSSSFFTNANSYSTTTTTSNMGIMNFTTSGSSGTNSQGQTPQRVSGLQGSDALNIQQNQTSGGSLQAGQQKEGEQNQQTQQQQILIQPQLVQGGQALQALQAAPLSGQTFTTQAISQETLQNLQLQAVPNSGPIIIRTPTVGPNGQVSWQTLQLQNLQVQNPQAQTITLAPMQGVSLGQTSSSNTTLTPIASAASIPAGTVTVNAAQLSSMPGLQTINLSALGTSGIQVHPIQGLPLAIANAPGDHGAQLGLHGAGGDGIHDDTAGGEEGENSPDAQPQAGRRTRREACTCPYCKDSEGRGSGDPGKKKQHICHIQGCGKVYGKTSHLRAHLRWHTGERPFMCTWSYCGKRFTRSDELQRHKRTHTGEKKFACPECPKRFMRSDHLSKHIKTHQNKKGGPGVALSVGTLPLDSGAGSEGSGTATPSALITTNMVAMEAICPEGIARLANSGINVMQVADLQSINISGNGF
In short: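 Endogenous Sp1 activity was gauged in human liver HepG2 cells bearing transfected reporter units under a cis-regulating promoter. After 24 h dosing, reporter mRNA was quantified by RT-PCR with capillary electrophoresis, and activity fitted bidirectionally versus DMSO.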

[15] = ATG_SREBP_CIS: Attagene CIS-FACTORIAL HepG2 Assay for human Sterol Regulatory Element Binding (SREBP) (AID 2282962); conditions: HepG2 Attagene cis-factorial SREBP reporter, mRNA; actives raise or lower the signal
In short: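 Twenty-four hours after chemical dosing of transfected HepG2 cultures, reporter RNA was converted to cDNA, amplified, end-labelled with 6-FAM and resolved by capillary electrophoresis. Responses were fitted relative to DMSO.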

[16] = molecular target: Signal transducer and activator of transcription 3 (Homo sapiens) (UniProt P40763); experiment: ATG_STAT3_CIS: Attagene CIS-FACTORIAL HepG2 Assay for human Signal Transducer and Activator of Transcription 3 (STAT3) (AID 2282963); conditions: HepG2, Attagene cis-factorial STAT3 reporter transcription; actives raise or lower the signal
Sequence of Signal transducer and activator of transcription 3 (Homo sapiens) (P40763 whole entry, looked up): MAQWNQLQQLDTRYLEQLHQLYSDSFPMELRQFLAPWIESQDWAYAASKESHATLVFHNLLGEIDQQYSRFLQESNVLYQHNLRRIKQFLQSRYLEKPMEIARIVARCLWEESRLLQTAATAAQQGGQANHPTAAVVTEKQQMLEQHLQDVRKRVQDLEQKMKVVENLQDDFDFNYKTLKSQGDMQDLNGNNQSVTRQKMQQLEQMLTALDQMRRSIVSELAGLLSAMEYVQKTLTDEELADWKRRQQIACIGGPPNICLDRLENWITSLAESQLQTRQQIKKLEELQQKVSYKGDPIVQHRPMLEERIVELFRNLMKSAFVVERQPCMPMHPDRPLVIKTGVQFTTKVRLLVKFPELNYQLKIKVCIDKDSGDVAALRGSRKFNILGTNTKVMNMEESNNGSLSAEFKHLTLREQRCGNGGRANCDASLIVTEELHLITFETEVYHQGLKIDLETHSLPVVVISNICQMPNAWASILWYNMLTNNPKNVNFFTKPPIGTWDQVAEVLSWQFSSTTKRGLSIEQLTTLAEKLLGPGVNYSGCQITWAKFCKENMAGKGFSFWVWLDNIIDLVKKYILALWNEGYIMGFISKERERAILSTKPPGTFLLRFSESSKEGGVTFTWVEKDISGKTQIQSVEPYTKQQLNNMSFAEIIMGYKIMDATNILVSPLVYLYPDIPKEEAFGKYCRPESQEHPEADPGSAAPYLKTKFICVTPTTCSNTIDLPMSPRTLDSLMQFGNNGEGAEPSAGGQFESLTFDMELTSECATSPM
In short: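 HepG2 cells transiently transfected with cis-element-driven multiple reporter transcription units; after 24 h chemical exposure, reporter mRNA measured by RT-PCR, 6-FAM primer-extension labelling, HpaI digestion and capillary electrophoresis. Bidirectional fitting versus DMSO baseline.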

[17] = ATG_TA_CIS: Attagene CIS-FACTORIAL HepG2 Assay for human TA Basal Promoter (AID 2282964); conditions: HepG2 Attagene CIS-factorial TA basal promoter reporter; actives raise or lower the signal
In short: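 Transient MRTU transfection of HepG2 preceded 24 h compound exposure. Reporter mRNA levels were then read by RT-PCR with capillary electrophoresis, and this background-control endpoint was fitted bidirectionally to DMSO.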

[18] = ATG_RORE_CIS: Attagene CIS-FACTORIAL HepG2 Assay for human RAR-related Orphan Receptor Element (RORE) (AID 2282959); conditions: HepG2 Attagene cis-factorial RORE reporter, mRNA; actives raise or lower the signal
In short: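 Cells were HepG2 carrying transfected cis-regulated reporter constructs, dosed for 24 hours. Total RNA was reverse-transcribed and reporter cDNA amplified, fluorescently labeled and sized by capillary electrophoresis. Activity was fitted bidirectionally relative to DMSO.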

[19] = ATG_MRE_CIS: Attagene CIS-FACTORIAL HepG2 Assay for human Metal Responsive Element (MRE) (AID 2282954); conditions: HepG2 MRE cis-reporter transcription, Attagene multiplex; actives raise or lower the signal
In short: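 HepG2 cells transiently transfected with multiple cis-element reporter units measure endogenous MTF1-driven transcription. After 24 h compound exposure, reporter mRNA is quantified by RT-PCR with 6-FAM labelling, HpaI digestion and capillary electrophoresis; bidirectional fits versus DMSO.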

Measured: AC50

Nc1cc(Cl)c(N)c(Cl)c1
active: [11] 37 µM
not listed: [18] | [19]
inactive: all other assays above

CN(C)Cc1ccccc1O
active: [17] 165 µM
not listed: [19]
inactive: all other assays above

COC(=O)C1CCC(C(=O)OC)CC1 (stereo not given)
not listed: [2] | [9]
inactive: all other assays above

CCCCCC=O
not listed: [2] | [18] | [19]
inactive: all other assays above

OCC(F)(F)C(F)(F)C(F)(F)C(F)(F)C(F)(F)C(F)F
not listed: [8]
inactive: all other assays above

FC(F)(F)C(F)(F)C(F)(F)C(F)(F)CCI
not listed: [1] | [8]
inactive: all other assays above

C=C(C)C(=O)OCC(F)(F)C(F)(F)C(F)(F)C(F)(F)C(F)(F)C(F)(F)C(F)(F)F
not listed: [19]
inactive: all other assays above

O=C(O)C(F)(F)C(F)(F)C(F)(F)C(F)(F)F
not listed: [8]
inactive: all other assays above

C=CC(F)(F)C(F)(F)C(F)(F)C(F)(F)C(F)(F)C(F)(F)C(F)(F)C(F)(F)C=C
not listed: [8] | [18] | [19]
inactive: all other assays above

CC(C)c1ccccc1N
active: [11] 34.9 µM
not listed: [8] | [18] | [19]
inactive: all other assays above

FC(F)(F)C(F)(F)C(F)(F)CI
not listed: [19]
inactive: all other assays above

FC(F)(F)C(F)(F)C(F)(F)N(C(F)(F)C(F)(F)C(F)(F)F)C(F)(F)C(F)(F)C(F)(F)F
not listed: [18]
inactive: all other assays above

Nc1ccc(S(=O)(=O)Nc2nccs2)cc1
not listed: [1] | [6] | [8] | [9] | [18] | [19]
inactive: all other assays above
